# Experimental data published in PubChem BioAssay AID602143 (Vanderbilt Specialized Chemistry Center, 2011).
# Several values for one entry are separate records, joined by “and”; a condition that tells them apart may be missing. Equal entries are not always repeated. Values without a mark were called inactive. Activity calls are given as the source filed them. No stated cut-off is given here; in the data, active means remaining activity below about 50%; inactive means the rest.
# Target: Phospholipase D2 (Homo sapiens) (UniProt O14939)
# Assay: cellular phospholipase D2 activity inhibition – cell-based, HEK293, single concentration (AID 602143);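 further: tested at 200 nM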
# Details: HEK293 cellular PLD2 activity, percent of control; active compounds read low
# Phospholipase D2 (Homo sapiens), sequence (O14939 whole entry, looked up): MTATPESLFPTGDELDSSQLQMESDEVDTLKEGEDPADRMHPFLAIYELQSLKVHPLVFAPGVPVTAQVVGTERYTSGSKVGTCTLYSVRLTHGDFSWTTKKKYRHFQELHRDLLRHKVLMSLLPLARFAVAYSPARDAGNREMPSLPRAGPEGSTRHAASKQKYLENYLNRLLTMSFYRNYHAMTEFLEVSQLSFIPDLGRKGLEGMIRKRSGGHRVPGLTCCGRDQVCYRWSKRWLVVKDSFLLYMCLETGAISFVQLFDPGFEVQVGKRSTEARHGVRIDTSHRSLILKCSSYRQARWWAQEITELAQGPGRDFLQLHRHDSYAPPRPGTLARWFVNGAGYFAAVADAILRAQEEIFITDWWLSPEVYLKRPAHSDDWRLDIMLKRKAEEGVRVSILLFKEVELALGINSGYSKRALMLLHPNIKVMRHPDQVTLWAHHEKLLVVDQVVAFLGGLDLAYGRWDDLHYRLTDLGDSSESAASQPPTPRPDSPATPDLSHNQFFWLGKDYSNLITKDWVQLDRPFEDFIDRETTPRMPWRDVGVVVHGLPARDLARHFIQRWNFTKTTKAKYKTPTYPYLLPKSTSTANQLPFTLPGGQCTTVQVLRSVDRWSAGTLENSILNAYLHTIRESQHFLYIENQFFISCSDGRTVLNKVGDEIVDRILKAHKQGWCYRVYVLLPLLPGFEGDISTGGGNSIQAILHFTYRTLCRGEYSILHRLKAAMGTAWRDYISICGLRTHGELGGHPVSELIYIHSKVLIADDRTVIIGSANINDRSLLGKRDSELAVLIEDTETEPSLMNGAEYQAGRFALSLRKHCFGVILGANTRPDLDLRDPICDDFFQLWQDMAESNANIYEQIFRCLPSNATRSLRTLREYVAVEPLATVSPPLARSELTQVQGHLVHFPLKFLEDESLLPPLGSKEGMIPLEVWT
# Phospholipase D2 (Homo sapiens), sequence (O14939 whole entry, looked up): as above
row,SMILES,remaining activity
1,O=C(NCCN1CCC(n2c(=O)[nH]c3ccccc32)CC1)C1CCc2ccccc2C1 (stereo not given),103%
2,COc1cccc(C(=O)NCCN2CCC(n3c(=O)[nH]c4ccccc43)CC2)n1,72.5%
3,O=C(NCCN1CCC(n2c(=O)[nH]c3ccccc32)CC1)c1ccc2cccc3c2c1CC3,98%
4,CN1CCC2(CCN(CCNC(=O)[C@H]3C[C@@H]3c3ccccc3)CC2)C1=O,102%
5,O=C(NCCN1CCC(n2c(=O)[nH]c3ccccc32)CC1)c1ncccn1,90.1%
6,O=C(NCCN1CCC2(CCc3ccccc32)CC1)c1ccc2ccccc2c1,124%
7,O=C(C1C[C@@H]1c1ccccc1)N1CCC2(CC1)C(=O)NCN2c1ccccc1 (stereo not given in full),84%
8,O=C(NCCN1CCC(n2c(=O)[nH]c3ccccc32)CC1)c1cccc(Cl)n1,75.4%
9,O=C(N[C@@H](Cc1ccccc1)CN1CCC(n2c(=O)[nH]c3ccccc32)CC1)c1cnc2ccccc2c1,60.2%
10,COc1ccc(S(=O)(=O)NCCN2CCC(n3c(=O)[nH]c4ccccc43)CC2)cc1,127%
11,O=C(c1ccc(Cl)cc1)N(CCN1CCC(n2c(=O)[nH]c3ccccc32)CC1)C(=O)c1ccc(Cl)cc1,94.2%
12,C[C@@H](CN1CCC(n2c(=O)[nH]c3ccccc32)CC1)NC(=O)c1cc2ccccc2s1,38.6% (active)
13,Cc1ccc(C(=O)N[C@@H](C)CN2CCC(n3c(=O)[nH]c4cc(Br)ccc43)CC2)cc1,74%
14,C[C@H](CN1CCC2(CC1)CNCc1ccccc12)NC(=O)c1cnc2ccccc2c1,100%
15,C[C@@H](CN1CCC(n2c(=O)[nH]c3cc(F)ccc32)CC1)NC(=O)c1ccc(F)c(F)c1,85.2%
16,O=c1[nH]c2ccccc2n1C1CCN(CCNS(=O)(=O)c2cc(Cl)ccc2Cl)CC1,68.8%
17,O=C(NCCN1CCC(n2c(=O)[nH]c3ccccc32)CC1)c1cc2ccccc2c2ccccc12,51.2%
18,CC(=O)c1cccc(NC(=O)NCCN2CCC(n3c(=O)[nH]c4ccccc43)CC2)c1,118%
19,O=C(NCCN1CCC(n2c(=O)[nH]c3ccccc32)CC1)c1ccccc1-c1ccccc1,83.4%
20,C[C@@H](CN1CCC2(CCc3ccccc32)CC1)NC(=O)c1cnc2ccccc2c1,108%

row,SMILES,remaining activity
1,O=C1c2ccccc2C(=O)N1CCN1CCC(n2c(=O)[nH]c3cc(Cl)ccc32)CC1,90.8%
2,O=C(NCCN1CCC2(CC1)CCN(c1ccccc1)C2=O)c1cnc2ccccc2c1,42.3% (active)
3,O=C(NCCN1CCC(C(=O)NCCCN2CCOCC2)CC1)c1ccc2ccccc2c1,125%
4,C[C@@H](CN1CCC(n2c(=O)[nH]c3ccc(F)cc32)CC1)NC(=O)c1ccc(F)c(F)c1,52.6%
5,CC1(C)[C@@H]2CC[C@@]1(CS(=O)(=O)NCCN1CCC(n3c(=O)[nH]c4ccccc43)CC1)C(=O)C2,79.6%
6,C[C@H](CN1CCC2(CC1)CNc1ccccc12)NC(=O)c1ccc2ccccc2c1,53.8%
7,Cn1c(C2CCN(CC3(N)CCCC3)CC2)nc2ccccc21 (tested in a mixture with another compound),118%
8,O=C(c1ccc(Cl)cc1)N1CCC2(CC1)C(=O)NCN2c1ccccc1,69.9%
9,Cn1c(C2CCN(CCN)CC2)nc2ccccc21 (tested in a mixture with another compound),117%
10,C[C@@H](CN1CCC(n2c(=O)[nH]c3ccccc32)CC1)NC(=O)c1ccc(Cl)c(Cl)c1,76.3%
11,O=C(NCCN1CCC(n2c(=O)[nH]c3ccccc32)CC1)c1ccc2c(ccc3ccc4ccccc4c32)c1,96.7%
12,O=C1c2ccccc2C(=O)N1CCCN1CCC(n2c(=O)[nH]c3cc(Cl)ccc32)CC1,74.6%
13,O=C(NCCN1CCC(n2c(=O)[nH]c3ccccc32)CC1)c1cccc2ccc3ccccc3c12,65.9%
14,C[C@@H](CN1CC=C(n2c(=O)[nH]c3ccccc32)CC1)NC(=O)c1ccc2ccccc2c1,15.3% (active)
15,O=C(NCCN1CCN(c2ncccn2)CC1)c1ccc(Cl)cc1,106%
16,C[C@@H](NC(=O)NCCN1CCC(n2c(=O)[nH]c3ccccc32)CC1)c1ccccc1,107% and 123%
17,O=C(NCCN1CCN(c2ccncc2)CC1)c1ccc(F)cc1,102%
18,O=C(NCCN1CCC2(CC1)CNc1ccccc12)c1ccc2ccccc2c1,61.8%
19,O=C(NCCN1CCC(n2nnc3ccccc32)CC1)c1ccc2ccccc2c1,0.808% (active)
20,O=C(NCCN1CCC(n2c(=O)[nH]c3cc(Cl)ccc32)CC1)c1ccc(Cl)cc1,56.9%
